PubChem BioAssay AID1159580 (chemical genetic matrix, 2015)
Several values for one entry are separate records, joined by “and”; a condition that tells them apart may be missing. Equal entries are not always repeated. The campaign covered roughly 5,500 compounds. About 2,000 (36%) were called active. About 18% were inconclusive and are not listed. Cut-off read from the data, not from the text of the source: active = normalized growth mostly below about 0.91 (no sharp cut-off); inconclusive = no clear call, values can overlap the other calls; inactive = mostly above about 0.92. This is one part of the list.

Test: chemical genetic growth profiling, strain panel (AID 1159580);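 note: tested at 20 µM; growth read once vehicle control cultures reached saturation at 30 °C; 1 = growth at the plate median or of vehicle wells; lower values mean less growth of the strain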
Details: S. cerevisiae deletion strains, growth OD

Measured: normalized growth

CCCCN1CCCCC1C(=O)Nc1c(C)cccc1C (configuration not stated)
inactive: locus YAL013W, strain DEP1, stronger effect = lower value 1.02 | locus YAL021C, strain ccr4, stronger effect = lower value 0.992 | locus YAL026C, strain drs2, stronger effect = lower value 1.01 | locus YAL030W, strain snc1, stronger effect = lower value 0.991 | locus YBL061C, strain skt5, stronger effect = lower value 0.992 | locus YBR009C, strain hhf1, stronger effect = lower value 0.976 | locus YBR021W, strain FUR4, stronger effect = lower value 1.01 | locus YBR023C, strain chs3, stronger effect = lower value 0.977 | locus YBR171W, strain sec66, stronger effect = lower value 0.991 | locus YBR229C, strain ROT2, stronger effect = lower value 1.02 | locus YBR231C, strain swc5, stronger effect = lower value 0.995 | locus YBR279W, strain paf1, stronger effect = lower value 0.994 | locus YCL011C, strain gbp2, stronger effect = lower value 0.986 | locus YCL016C, strain dcc1, stronger effect = lower value 1 | locus YCL029C, strain bik1, stronger effect = lower value 0.986 | locus YCL061C, strain MRC1, stronger effect = lower value 0.981 | locus YCL069W, strain vba3, stronger effect = lower value 0.99 | locus YCR088W, strain abp1, stronger effect = lower value 0.986 | locus YDL005C, strain med2, stronger effect = lower value 0.984 | locus YDL035C, strain GPR1, stronger effect = lower value 1.03 | locus YDL040C, strain nat1, stronger effect = lower value 1 | locus YDL074C, strain BRE1, stronger effect = lower value 1.01 | locus YDL101C, strain DUN1, stronger effect = lower value 1.01 | locus YDL134C, strain PPH21, stronger effect = lower value 1.01 | locus YDL185W, strain tfp1, stronger effect = lower value 0.995 | locus YDL192W, strain arf1, stronger effect = lower value 1 | locus YDR001C, strain nth1, stronger effect = lower value 0.978 | locus YDR069C, strain doa4, stronger effect = lower value 0.972 | locus YDR101C, strain arx1, stronger effect = lower value 1 | locus YDR137W, strain rgp1, stronger effect = lower value 0.965 | locus YDR150W, strain NUM1, stronger effect = lower value 1.02 | locus YDR159W, strain sac3, stronger effect = lower value 0.984 | locus YDR162C, strain NBP2, stronger effect = lower value 1.02 | locus YDR195W, strain ref2 0.967 | locus YDR297W, strain sur2, stronger effect = lower value 0.986 | locus YDR318W, strain mcm21, stronger effect = lower value 0.995 | locus YDR334W, strain swr1, stronger effect = lower value 0.969 | locus YDR335W, strain msn5, stronger effect = lower value 0.987 | locus YDR388W, stronger effect = lower value 0.986 | locus YDR392W, strain spt3, stronger effect = lower value 0.991 | locus YDR502C, strain sam2, stronger effect = lower value 1 | locus YEL003W, strain gim4, stronger effect = lower value 0.983 | locus YEL037C, strain rad23, stronger effect = lower value 0.993 | locus YEL061C, strain CIN8 (second series), stronger effect = lower value 0.973 | locus YEL061C, strain CIN8, stronger effect = lower value 1.01 | locus YER015W, strain faa2, stronger effect = lower value 0.992 | locus YER016W, strain bim1, stronger effect = lower value 0.987 | locus YER110C, stronger effect = lower value 0.995 | locus YER111C, strain swi4, stronger effect = lower value 1.01 | locus YER155C, strain BEM2 (second series), stronger effect = lower value 0.997 | locus YER155C, strain BEM2, stronger effect = lower value 1 | locus YER167W, strain BCK2, stronger effect = lower value 1.03 | locus YFR010W, strain ubp6, stronger effect = lower value 0.974 | locus YGL078C, strain dbp3, stronger effect = lower value 0.996 | locus YGL086W, strain mad1, stronger effect = lower value 1.01 | locus YGL167C, strain pmr1, stronger effect = lower value 0.992 | locus YGL173C, strain kem1, stronger effect = lower value 1.01 | locus YGL227W, strain vid30, stronger effect = lower value 0.973 | locus YGL240W, strain doc1, stronger effect = lower value 0.98 | locus YGL248W, strain PDE1, stronger effect = lower value 1.02 | locus YGL253W, strain hxk2, stronger effect = lower value 0.994 | locus YGR078C, strain PAC10, stronger effect = lower value 1.01 | locus YGR135W, strain pre9, stronger effect = lower value 0.997 | locus YGR229C, strain SMI1, stronger effect = lower value 1.01 | locus YGR252W, strain gcn5, stronger effect = lower value 1.06 | locus YHR013C, strain ard1, stronger effect = lower value 0.988 | locus YHR027C, strain rpn1, stronger effect = lower value 0.99 | locus YHR030C, strain SLT2, stronger effect = lower value 1.01 and 0.987 | locus YHR079C, strain IRE1 (second series), stronger effect = lower value 0.99 | locus YHR079C, strain IRE1, stronger effect = lower value 0.975 | locus YHR094C, strain hxt1, stronger effect = lower value 0.997 | locus YHR129C, strain ARP1, stronger effect = lower value 1.01 | locus YHR142W, strain chs7, stronger effect = lower value 0.999 | locus YHR200W, strain rpn10, stronger effect = lower value 0.986 | locus YIL066C, strain RNR3, stronger effect = lower value 1.01 | locus YIL073C, strain SPO22, stronger effect = lower value 0.989 | locus YIL125W, strain kgd1, stronger effect = lower value 0.997 | locus YIR030C, strain dcg1, stronger effect = lower value 0.992 | locus YJL092W, strain hpr5, stronger effect = lower value 0.969 | locus YJL095W, strain BCK1 (second series), stronger effect = lower value 0.995 | locus YJL095W, strain BCK1, stronger effect = lower value 1 and 0.971 | locus YJL115W, strain asf1, stronger effect = lower value 0.998 | locus YJL129C, strain trk1, stronger effect = lower value 0.966 | locus YJL134W, strain LCB3, stronger effect = lower value 1.01 | locus YJL154C, strain vps35, stronger effect = lower value 0.991 | locus YJL164C, strain tpk1, stronger effect = lower value 0.978 | locus YJL166W, strain qcr8, stronger effect = lower value 0.994 | locus YJL168C, strain set2, stronger effect = lower value 0.99 | locus YJL187C, strain SWE1 (second series), stronger effect = lower value 1.01 | locus YJL187C, strain SWE1, stronger effect = lower value 0.99 | locus YJR043C, strain POL32, stronger effect = lower value 1.01 | locus YJR066W, strain TOR1, stronger effect = lower value 0.957
